Assay results from PubChem BioAssay (NCATS).
Results filed as inconclusive are left out. The source made the active and inactive calls. Unless noted, the rule behind the calls is not given here.

Legend:
[1] = qHTS profiling of the MIPE4 collection as inhibitors of Plasmodium falciparum (3D7) proliferation (AID 743344);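 note: scaled between DMSO vehicle wells and 0.29 µM artemisinin as full inhibition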; conditions: P. falciparum 3D7 in erythrocytes, SYBR Green DNA fluorescence, 72 h; at 28.5 µM unless noted
In short: (§1)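 Parasite DNA was quantified by SYBR Green I fluorescence (ex 485, em 535 nm) after overnight lysis in saponin/Triton buffer at room temperature. Cultures at 0.3% parasitemia and 2.5% hematocrit were first exposed to compound for 72 h at 37 C; signals were normalised to artemisinin (0.29 uM) and vehicle wells.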

[2] = qHTS profiling of the MIPE4 collection as inhibitors of Plasmodium falciparum (DD2) proliferation (AID 743345); conditions: P. falciparum Dd2 in erythrocytes, SYBR Green DNA, 72 h; at 28.5 µM unless noted
In short: as §1

[3] = qHTS profiling of the MIPE4 collection as inhibitors of Plasmodium falciparum (DD2) proliferation (Rep 2) (AID 743346); conditions: P. falciparum Dd2 in erythrocytes, SYBR Green DNA, 72 h; at 28.5 µM unless noted
In short: as §1

[4] = qHTS profiling of the MIPE4 collection as inhibitors of Plasmodium falciparum (HB3) proliferation (AID 743347);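 note: plate controls were DMSO vehicle wells for no effect and artemisinin wells for full effect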; conditions: P. falciparum HB3 in erythrocytes, SYBR Green DNA, 72 h; at 28.5 µM unless noted
In short: as §1

[5] = High-throughput drug toxicity screening in the BPDCN cell line Gen2.2 (AID 1224824); conditions: Gen2.2 BPDCN cells; at 45.8 µM (top of the series) unless noted;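 note: cells exposed to compounds for 48 h before reading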
In short: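 Readout is ATP luminescence from Gen2.2 cells after two days of drug exposure in serum-containing medium at 37 °C. Values express percent activity, with vehicle defining full signal and 9.2 uM bortezomib defining zero.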

[6] = High-throughput drug toxicity screening in the BPDCN cell line Cal-1 (AID 1224825); conditions: Cal-1 BPDCN cell viability, qHTS; at 45.8 µM (top of the series) unless noted
In short: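 CellTiter-Glo luminescence after 48 h compound exposure; percent activity scaled with DMSO as 100% and bortezomib (9.2 uM final) as 0%. Cal-1 cells seeded at 500/well in RPMI, 10% FBS, no phenol red.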

[7] = qHTS assay for measurement of the activity of small molecule inhibitors on Zika virus induced Caspase-3 activity in human iPSC derived neural progenitor cells (hNPCs) (AID 1224857; active = well fitted curve in the direction sought with a large enough effect; an effect the other way counts as inactive or inconclusive; note: nearly all actives have a fitted effect of over 65% in size; note: potency is the fitted concentration of half-maximal effect)
In short: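 Values are percent inhibition of virus-induced caspase-3/7 signal, scaled between uninfected cells and ZIKV-infected cells. Infection used 2 FFU/cell for 6 h after 1 h compound exposure.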

[8] = qHTS assay for measurement of the activity of small molecule inhibitors on Zika virus induced Caspase-3 activity in human astrocytoma cells (AID 1224859; active = well fitted curve in the direction sought with a large enough effect; an effect the other way counts as inactive or inconclusive;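 note: plate controls were ZIKV-infected untreated cells for no effect and uninfected cells for full effect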)
In short: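 Compound added 1 h pre-infection; ZIKV 2 FFU/cell on SNB-19 cells, 6 h, 37 C/5% CO2. Caspase-Glo 3/7 luminescence; values as % inhibition of ZIKV-induced caspase activity.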

[9] = qHTS Screen of the MIPE 4.0 Collection Against Ewings Sarcoma (EW8) (AID 1259255; active = well fitted curve in the direction sought with a large enough effect; an effect the other way counts as inactive or inconclusive; note: nearly all actives have a fitted effect of over 35% in size; note: potency is the fitted concentration of half-maximal effect;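 for viability: 100% = DMSO-treated cells and 0% = medium-only wells without cells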)
In short: (§2)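 Dose series incubated 48 h with cells in RPMI plus 5% FBS, glutamine and penicillin/streptomycin; cell viability then quantified via CellTiter-Glo.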

[10] = qHTS Screen of the MIPE 4.0 Collection Against Ewings Sarcoma (TC32) (AID 1259256; active = well fitted curve in the direction sought with a large enough effect; an effect the other way counts as inactive or inconclusive; note: nearly all actives have a fitted effect of over 45% in size; note: potency is the fitted concentration of half-maximal effect)
In short: as §2

[11] = qHTS profiling for inhibitors of Plasmodium falciparum (HB3) proliferation (AID 743324; active = well fitted curve in the direction sought with a large enough effect; an effect the other way counts as inactive or inconclusive;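 note: 100% = DMSO vehicle wells and 0% = artemisinin-treated control wells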); conditions: Plasmodium falciparum HB3 blood-stage proliferation; at 28.7 µM (top of the series) unless noted
In short: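 SYBR Green fluorescence (485 ex/535 em) of lysed cultures, incubated overnight at room temperature in the dark, quantifies parasite DNA. Infected erythrocytes at 0.3% parasitemia and 2.5% hematocrit were exposed 72 h; values normalized to DMSO and 0.29 uM artemisinin controls.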

[12] = Identifying Small Molecule Inhibitors of Pancreatic Cancer Stem Cells (A2780, Spheroid) (AID 1259357; active = well fitted curve in the direction sought with a large enough effect; an effect the other way counts as inactive or inconclusive; note: potency is the fitted concentration of half-maximal effect;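 note: spheroids pre-formed over 14 days in stem cell medium on hydrogel; compound exposure lasted 48 h before the ATP luminescence read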); conditions: Potency: A2780 spheroid viability
In short: (§3)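 Luminescent ATP readout (CellTiter-Glo) quantifies surviving cells after a 48 h drug incubation. Normalization uses DMSO wells as no inhibition and media-only wells as full inhibition; bortezomib served as positive control.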

[13] = Identifying Small Molecule Inhibitors of Pancreatic Cancer Stem Cells (Panc1, Spheroid) (AID 1259359; active = well fitted curve in the direction sought with a large enough effect; an effect the other way counts as inactive or inconclusive;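 note: potency is the fitted concentration of half-maximal effect; compound exposure lasted 48 h before reading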)
In short: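 After a 4 h attachment period, compounds were pinned into wells and cultures held 48 h under standard incubator conditions. Viability was then measured as CellTiter-Glo luminescence following 10 min at room temperature.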

[14] = Identifying Small Molecule Inhibitors of Pancreatic Cancer Stem Cells (SN12C, Spheroid) (AID 1259360; active = well fitted curve in the direction sought with a large enough effect; an effect the other way counts as inactive or inconclusive; note: potency is the fitted concentration of half-maximal effect;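 for viability (% of control): 100% = DMSO-treated cells and 0% = wells without cells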); conditions: Potency: SN12C spheroid viability
In short: as §3

[15] = Identifying Small Molecule Inhibitors of Pancreatic Cancer Stem Cells (A278, Adherent) (AID 1259361; active = well fitted curve in the direction sought with a large enough effect; an effect the other way counts as inactive or inconclusive;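 note: viability read after 48 h compound exposure; nearly all actives have a fitted effect of over 35% in size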)
In short: (§4)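 Endpoint: ATP-based luminescence, 48 h drug exposure. Bortezomib at 9.2 uM final as full-kill control; DMSO vehicle as negative control; activity normalized between vehicle and cell-free wells.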

[16] = qHTS Screen of the MIPE 4.0 Collection Against Ewings Sarcoma (RDES) (AID 1259252; active = well fitted curve in the direction sought with a large enough effect; an effect the other way counts as inactive or inconclusive;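 note: 100% = DMSO-treated cells and 0% = medium-only wells without cells; nearly all actives have a fitted effect of over 35% in size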)
In short: as §2

[17] = qHTS Screen of the MIPE 4.0 Collection Against Ewings Sarcoma (TC71) (AID 1259253; active = well fitted curve in the direction sought with a large enough effect; an effect the other way counts as inactive or inconclusive; note: nearly all actives have a fitted effect of over 40% in size; note: potency is the fitted concentration of half-maximal effect)
In short: as §2

[18] = Identifying Small Molecule Inhibitors of Pancreatic Cancer Stem Cells (SN12C, Adherent) (AID 1259358; active = well fitted curve in the direction sought with a large enough effect; an effect the other way counts as inactive or inconclusive;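 note: cell survival measured after 48 h of compound exposure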)
In short: as §4

[19] = qHTS assay to identify small molecule inhibitors of chordoma cells - UCH-1 (AID 1259355; active = well fitted curve in the direction sought with a large enough effect; an effect the other way counts as inactive or inconclusive; note: % is set by controls: 0 for no effect and ±100 for the full control effect; nearly all actives have a fitted effect of over 55% in size)
In short: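 Screening used approved and investigational drugs in 15-point titration against 800 seeded cells per well. A fixed combination of auranofin with camptothecin, doxorubicin, rubitecan and topotecan followed compound addition, and growth was scored by CellTiter-Glo after 48hr.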

[20] = qHTS assay to identify small molecule inhibitors of chordoma cells - UCH-2 (AID 1259356; active = well fitted curve in the direction sought with a large enough effect; an effect the other way counts as inactive or inconclusive; note: % is set by controls: 0 for no effect and ±100 for the full control effect)

| Compound | parasite growth, % of DMSO control [1] [%] | parasite growth remaining, % of DMSO control (lower = more inhibition) [2] [%] | parasite growth, % of control (lower = inhibition) [3] [%] | growth, % of control [4] [%] | cell viability, % of control (lower = more cytotoxic) [5] [%] | viability (% of control) [6] [%] | Potency [7] | Potency [8] | Potency [9] | Potency [10] | remaining proliferation (% of control), lower = more inhibition [11] [%] | Potency [12] | Potency [13] | Potency [14] | IC50 (viability decrease) [15] | Potency [16] | Potency [17] | Potency [18] | outcome [19] | outcome [20] |
| --- | --- | --- | --- | --- | --- | --- | --- | --- | --- | --- | --- | --- | --- | --- | --- | --- | --- | --- | --- | --- |
| O=C1CCCC(=O)C1C(=O)c1ccc(C(F)(F)F)cc1[N+](=O)[O-] | 90.1 | 103 | 114 | 93.4 | 124 | 101 | inactive | inactive | inactive |  |  |  |  |  |  |  |  |  |  |  |
| CC(C)(C)c1nc(-c2cccc(NS(=O)(=O)c3c(F)cccc3F)c2F)c(-c2ccnc(N)n2)s1 | 18.2 | 16.6 | 35 | 10.3 | 25.6 | 55.4 | inactive | inactive | 18.7 µM (active) |  |  |  |  |  |  |  |  |  |  |  |
| COc1cc(C=CC(=O)O)ccc1O | 88.4 | 95 | 98.9 | 82.4 | 105 | 96.5 | inactive | inactive | inactive | inactive |  |  |  |  |  |  |  |  |  |  |
| CCOC(=O)N1c2ccc(C(F)(F)F)cc2[C@@H](N(Cc2cc(C(F)(F)F)cc(C(F)(F)F)c2)C(=O)OC)C[C@H]1CC | 6.27 | 7.82 | 14.4 | 3.55 | 115 | 91.9 | inactive | inactive | 20.9 µM (active) |  |  |  |  |  |  |  |  |  |  |  |
| CN(C)CCN(C)C(=O)c1ccc(NC(=O)Nc2ccc(-c3nc(N4CCOCC4)c4ccn(CC(F)(F)F)c4n3)cc2)cc1 | 5.47 | 8.31 | 20.5 | 5.21 | 4.33 | 3.29 | inactive | inactive | 0.0209 µM (active) |  | -1 | 0.418 µM (active) | 6.62 µM (active) | 0.264 µM (active) | 0.0418 µM (active) |  |  |  |  |  |
| C=C1[C@H](n2cnc3c(=O)[nH]c(N)nc32)C[C@H](O)[C@H]1CO | 53.5 | 88 | 34.7 |  | 147 | 8.7 | inactive | inactive | 13.2 µM (active) | inactive |  |  |  |  |  |  |  |  |  |  |
| COC(=O)[C@H](c1ccccc1Cl)N1CCc2sccc2C1 | 43.8 | 79 | 22.1 |  | 95.6 | 91.3 | inactive | inactive | inactive |  |  |  |  |  |  |  |  |  |  |  |
| O=C1Nc2ccc(I)cc2C1=Cc1cc(Br)c(O)c(Br)c1 | 20.7 | 30.6 | 32.9 | 17.7 | 562 | 106 | inactive | inactive |  | 20.9 µM (active) |  |  |  |  |  |  |  |  |  |  |
| CNc1nc(Nc2ccc(C(=O)N3CCOCC3)cc2OC)ncc1Cl | 69.3 | 90.3 |  | 54.9 | 103 | 93.7 | inactive | inactive | inactive |  |  |  |  |  |  |  |  |  |  |  |
| COc1cccc(OC)c1-c1cc(C(=O)NC2(C(=O)O)C3CC4CC(C3)CC2C4)nn1-c1ccnc2cc(Cl)ccc12 (stereo unspecified) | 31.4 | 33.7 | 29.8 | 7.09 | 119 |  | inactive | inactive | inactive |  | 47.3 | inactive |  | inactive | 20.9 µM (active) | inactive | inactive | inactive |  |  |
| O=S(=O)(NCCNCC=Cc1ccc(Br)cc1)c1cccc2cnccc12 | 35.6 | 19.2 | 35.5 | 33.3 | 247 | 57.7 | inactive | inactive |  |  |  |  |  |  |  |  | 2.64 µM (active) |  |  |  |
| CN1CC(=O)N2C(Cc3c([nH]c4ccccc34)[C@H]2c2ccc3c(c2)OCO3)C1=O (stereo partly specified) | 14 | 17.5 | 23.9 | 11.5 | 110 | 85.7 | 3.72 µM (active) | inactive | inactive | inactive |  |  |  |  |  |  |  |  | inactive | inactive |
